In the supplement of paper PMC11417369:
± gives the standard deviation of the averaged measurements. Whole data set: some 25,000 sequences, median “ln(normalized median fluorescence intensity)” near 7.9, cut for the highest 2% near 11. This excerpt belongs to a sample that is enriched for the highest values.

Each sequence was assayed on PfAP2-I AP2 domain 3 (GST-tagged) (assay: gcPBM binding intensity (ln(normalized median fluorescence intensity)); higher = stronger DNA binding).
Outline: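 In this array assay, P. falciparum DNA-binding domains with a GST tag, expressed in E. coli, were applied for 1 h to primer-extended double-stranded 36-bp intergenic genomic probes and negative controls on an Agilent 4 × 180k array. Bound protein was visualised with Alexa488 anti-GST antibody at 488 nm. Binding intensity is the highest Masliner-normalised natural-log median intensity across replicate spots of either probe orientation.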

Sequence	gcPBM binding intensity (ln)
TTTTCTTTTTGTTCGTGTACACACATGAAATTTATA [XGTACX_site3301]	8.78 ± 0.68
ATTACAATATATACGTGTACATATTACCACCGCTAC [XGTACX_site2308]	8.46 ± 0.7
CCCTTTTATTAAAATTCACACACATAAATTTTTATA [CACACA_site8611]	8.06 ± 0.41
AAAAATATAATATAATGTACACAAAAAAAAAAAATC [XGTACX_site1427]	7.93 ± 0.52
AATATAATATAATGCACACATAAAAAAAAAAAAAAA [CACACA_site304]	11.1 ± 0.87
CTATAATATTAGTGCACACACAAAAATGTACTAAAC [CACACA_site6442]	11.6 ± 0.62
AAAAAAAATAAAAATATATATATATATATATAAATA [GTGCAC_negctrl_site676]	7.82 ± 0.53
ATAGAAGGCAACTTGGTGCACAAAAAAAAAAATAAT	11.6 ± 0.25
ATTAGCAACATTGATAAATATAAACACACGAAAACA [TGCATGCA_negctrl_site97]	8.09 ± 0.68
TCTTTTTTTTCTTTTTTTTTATTTAAATATCAAGTA [CACACA_negctrl_site1354]	7.59 ± 0.34
ATTTTATATACAAAATGTACATATTTATTATATATG [XGTACX_site6732]	7.74 ± 0.5
TTGTAATTTATTCAAACACACAATTTGGACCTTTTT [CACACA_site1063]	7.45 ± 0.51
TTTTTTTTTTTTTTTGCACACTATATTTAATATAAG [CACACA_site2444]	9.42 ± 0.21
TAATTATTTTAAAAAGTGCATTAAAAGATATTAAAT [GTGCAC_site9694]	11.4 ± 0.56
CCATCTTTTTTACGATGTACAAGTATAAGGTATACG [XGTACX_site2697]	7.76 ± 0.46
CCTTTCCTTTTATAAGTGCATATAACAAATGTATAC [GTGCAC_site9872]	10 ± 0.11
ATCATATTTTTATGTGTGCACTTTTTTTTTTTTTTT [GTGCAC_site9555]	10.25 ± 0.014
TATGATGATGAATAACGTACAAAAAAATTAATCACC [XGTACX_site6794]	8.16 ± 0.49
ATAATATATGTATGTATGCACTTTTATTATTTTTTT	8.96 ± 0.15
ACATTAAGACACATTGCACACGTGCACCCATAGAAA [CACACA_site8029]	10.965 ± 0.007
TTTTTTTTTCTTCTTTTCAAATTTAAGAAATTATAA [CACACA_negctrl_site18]	7.55 ± 0.57
AAAATTAAAAATAACACACACATATATATATTTATA [CACACA_site2776]	7.66 ± 0.34
ATTTTCATGATAAAGGTGCAATTATTTTTATAAGAA	10.9 ± 0.53
GAAAGAAGCATAAATGTACACACATATTTATATATT [CACACA_site8368]	7.74 ± 0.4
TTTGTTATATTTAATACACACATATTATAAACACAT [CACACA_site7703]	8.07 ± 0.34

Sequence	gcPBM binding intensity (ln)
TTAAAAAAGTAATTAACACACAATAATGTAATGCAT [CACACA_site4176]	8.18 ± 0.55
TTCCAAAAAGTTATTACACACATATGTGCACATATA [CACACA_site6465]	10 ± 0.4
ATTATTATTAATCTTGTGCACATATATTTTAATTAG	10.6 ± 0.23
TATAAATTAAAATCAGTGCATATTTTGAAAAACCTC	9.19 ± 0.41
ATACTATTTAAATGGGTGCTAAAAATAACAAAAATT	9.65 ± 0.085
TAAATATATATATAAGTGCATTATATATATATATAA	11.2 ± 0.57
CGGATGAATATATATGCACACATCTTTTGTAAAAAT [CACACA_site3190]	9.16 ± 0.11
GGAAGCTAATTACACACATGCATATTTTTTTTTCAA [TGCATGCA_site548]	8.16 ± 0.83
TACATTTCATTGTAATCATAAAAAATAAAGAAAAAA [XGTACX_negctrl_site542]	7.58 ± 0.61
ATATATATAACAAAAGTGCATTAAGGGGATGCTATA	11.5 ± 0.26
GCTCATATGACAACAACACACAAAAAAATAAAATGA [CACACA_site714]	7.8 ± 0.69
AAAAAAAAAAAACACACACACACACCCAAATATATA [CACACA_site150]	7.91 ± 0.2
TACTATTTTTATAATACACACATATATTTGTGATAT [CACACA_site1775]	7.84 ± 0.44
TTTGAAATATTAAATGCATGTTAAAACATAAAAATG [TGCATGCA_site680]	7.91 ± 0.73
TATTGGATCACACAAAAATGTATAAATAAATAGAAA [TGCATGCA_negctrl_site490]	7.7 ± 0.61
TAATGCAACATTTATGTGCACATAAATATTTTTTAA	9.815 ± 0.064
TATAATATTAATGACTGTACTCATACGTATATTTAT [XGTACX_site5493]	7.79 ± 0.3
TATATATGTATGTATGTACACACAAAAAATGGAATA [CACACA_site9235]	8.05 ± 0.45
ATATATATATAGTGCACACTTAAGAATATAAAGAGG [CACACA_site1151]	11.5 ± 0.3
TATCCATTTCTTTATGTGCACATTAAATATATTTGT	10.2 ± 0.4
ATATTTCTGTCAAGCACACATAATATTAAAATATGT [CACACA_site4330]	7.91 ± 0.49
TGTAATATATGTATTGCACACCTATAACCATTATTT [CACACA_site8422]	9.89 ± 0.3
TTTTTAATTCAAAAAATAATATATTATATTTCAAAT [CACACA_negctrl_site737]	7.38 ± 0.48
TTTGGGTATACACATACATGCATGTCCTTATATATA [TGCATGCA_site84]	7.86 ± 0.63
TTATTTTATTTTTGTGCACACTGATAAATTGAAAAG [CACACA_site2949]	10.8 ± 0.22

Sequence	gcPBM binding intensity (ln)
AATAAATAGAAAGAGGTGCTACATTATATTATTTAT	8.73 ± 0.3
GTATATAATATTAGTGCACACACAAAAATGTACTAA [CACACA_site8112]	11.4 ± 0.55
TTTTAGCTATTTTAATATAATGAAGCAAAAAATAAA [TGCATGCA_negctrl_site576]	7.82 ± 0.085
AAAATTATCGTTATATGTACGCATCTTAATACGTAT [XGTACX_site4063]	7.79 ± 0.4
ATGGTGCAACATTATGCACACCGTTAAATAACTAAT [CACACA_site9280]	11.5 ± 0.7
TATTTATTTTTTTTTGTGCACTTAATATAATCTTAC	11.07 ± 0.042
CACATTAATTTTTGGGTGCACTTGGGAAATTTTGGT	10.9 ± 0.51
TTATATGCATAAAAACGTACAAAAATGTATTCATGT [XGTACX_site2215]	8.06 ± 0.52
CCTTTTGGATGAAAGTGTACAGGTGAGAAAAATTCC [XGTACX_site3358]	8.07 ± 0.54
AATAAGTAACAAAATACACACATATAGGTAATTATA [CACACA_site6949]	7.62 ± 0.59
TTTTAATATATAGAGTAACAAATTTGTCTATTAATA [CACACA_negctrl_site1495]	7.5 ± 0.58
ATAAAATATATATGCACACACATATATATTTCATAC [CACACA_site3547]	9.5 ± 0.14
TTGTTTTTGTTCTTGGGTACTTAAATTATAAATGAT [XGTACX_site113]	8.07 ± 0.45
TTATATAATTTAATAGTGCAATTATATTAATTTTTC	9.82 ± 0.42
TATATATATATATATGTGCACATATATATGATATTA	9.79 ± 0.28
AAAAAAAAAATACAGGTGCAATAAGAAAAAAATGGT	11.4 ± 0.57
TTTTGATATAAATATTAGATTAATAAATAAAAAAAT [CACACA_negctrl_site1635]	7.8 ± 0.39
TGTTGGCAGGTGAATGCATGCATATAAGTCTATCTG [TGCATGCA_site781]	8.02 ± 1.1
TTATCATTTGCCATTGTGCACTTATATGCTCACATT	10.97 ± 0.028
AAAAAAAAAAAAATGGTGCAACTTTGTTAAAGGAAA [GTGCAC_site9950]	9.56 ± 0.12
TATATTTATTATAACACACACATATAAATATTATAG [CACACA_site6726]	7.95 ± 0.48
TTATGTTCTTAATGCACACTTATAAGTATCTTATAA [CACACA_site1394]	10.99 ± 0.028
ATGATGTCTTTATATTGTACATATATGAAGACGTTA [XGTACX_site7751]	7.79 ± 0.29
GGTTAAAAAAAGCATACACACTATCCTCTTTGCTCT [CACACA_site7246]	7.9 ± 0.65
CAAATAGCTAGCTGTGCACACAAACATATTTTCCAA [CACACA_site879]	9.66 ± 0.23

Sequence	gcPBM binding intensity (ln)
TTGATATATAATAATACACACTTACATAATTAATTA [CACACA_site4320]	7.88 ± 0.37
TTAAAAAATATATGCGTGCACTAATATTTCATATGC	11.5 ± 0.2
AGGAAAATTATGAATGGTACAGAATATATTAGGAGA [XGTACX_site6282]	8.05 ± 0.74
TTATATTTGATAGTTTGTACATATAATTATTATCAT [XGTACX_site5676]	7.86 ± 0.42
TGTTATATGTTCAAATGTACAAATCATATACATGTT [XGTACX_site3192]	7.5 ± 0.65
CTTATTTTGTTATAAGTGCATTTTTTAAAATTTCTT	9.05 ± 0.42
ATAATAAAATAAATCACACATAATATAATGTAATAT [CACACA_site6144]	7.54 ± 0.54
TTTTTGTGCATTGATTGTACTTTCTAGGATTATTAA [XGTACX_site7070]	10.16 ± 0.049
ATTTATTTGAAGAATTGTACTAAATTATATAGCGGT [XGTACX_site4998]	7.94 ± 0.49
AGTTTGCATATGGAAGTGCATTACCTTGAACATCAT	11.2 ± 0.38
ACTAAACGAATAAATTGTACAAAGAAATATATTCAT [XGTACX_site6766]	7.83 ± 0.54
TATTTTTTTTTTATATGTACATAATTTCAAATAAAT [XGTACX_site7747]	7.97 ± 0.41
AAAATATAATATAATGCACACATAAACAAAAAAAAA [CACACA_site8161]	10.9 ± 0.74
TATTAAAGCACCCATGCACACACACTAAGGAAAAGA [CACACA_site7961]	11.6 ± 0.71
TATTAACAAATTTATGTGCACTGAGGACAAATATAT	10.96 ± 0.085
TGCTTATATATACGTGCACACATATATATAAGATAT [CACACA_site8516]	10.9 ± 0.11
CATTTTATTTTCTTTGTGCACAAAAATATTTTTTCT	11.13 ± 0.092
TTATATATTTTTACCATACACACATATAATAAATAT [CACACA_site3721]	8.04 ± 0.63
GTATATTTTATTTTATGTACATATTCATTTTTTATT [XGTACX_site561]	8.3 ± 0.4
TTTTTTTCAATATTTGCACACGATTATAATATTTAA [CACACA_site2237]	9.415 ± 0.035
TTTTTTGTTTGAATGGTGCATTTTGTAATTATATTT	10.3 ± 0.41
GGTTACATTTTATTTTGTACATAAAAATTTTTATTT [XGTACX_site218]	8.15 ± 0.53
